# NPR1 antag: human Npr1 receptor antagonism; HEK293 hNpr1 GloSensor cGMP, ANP-stimulated luminescence; Potency, µM (highest dose often 46.3 µM), for inactives: top-dose activity change, negative = inhibition, usual class: inhibitors; 76,000 tested, 1.6% active; AID 1347048; calls by dose curve; further: nearly all actives have a fitted effect of over 60% in size
# Target sequence (P16066 whole entry, looked up): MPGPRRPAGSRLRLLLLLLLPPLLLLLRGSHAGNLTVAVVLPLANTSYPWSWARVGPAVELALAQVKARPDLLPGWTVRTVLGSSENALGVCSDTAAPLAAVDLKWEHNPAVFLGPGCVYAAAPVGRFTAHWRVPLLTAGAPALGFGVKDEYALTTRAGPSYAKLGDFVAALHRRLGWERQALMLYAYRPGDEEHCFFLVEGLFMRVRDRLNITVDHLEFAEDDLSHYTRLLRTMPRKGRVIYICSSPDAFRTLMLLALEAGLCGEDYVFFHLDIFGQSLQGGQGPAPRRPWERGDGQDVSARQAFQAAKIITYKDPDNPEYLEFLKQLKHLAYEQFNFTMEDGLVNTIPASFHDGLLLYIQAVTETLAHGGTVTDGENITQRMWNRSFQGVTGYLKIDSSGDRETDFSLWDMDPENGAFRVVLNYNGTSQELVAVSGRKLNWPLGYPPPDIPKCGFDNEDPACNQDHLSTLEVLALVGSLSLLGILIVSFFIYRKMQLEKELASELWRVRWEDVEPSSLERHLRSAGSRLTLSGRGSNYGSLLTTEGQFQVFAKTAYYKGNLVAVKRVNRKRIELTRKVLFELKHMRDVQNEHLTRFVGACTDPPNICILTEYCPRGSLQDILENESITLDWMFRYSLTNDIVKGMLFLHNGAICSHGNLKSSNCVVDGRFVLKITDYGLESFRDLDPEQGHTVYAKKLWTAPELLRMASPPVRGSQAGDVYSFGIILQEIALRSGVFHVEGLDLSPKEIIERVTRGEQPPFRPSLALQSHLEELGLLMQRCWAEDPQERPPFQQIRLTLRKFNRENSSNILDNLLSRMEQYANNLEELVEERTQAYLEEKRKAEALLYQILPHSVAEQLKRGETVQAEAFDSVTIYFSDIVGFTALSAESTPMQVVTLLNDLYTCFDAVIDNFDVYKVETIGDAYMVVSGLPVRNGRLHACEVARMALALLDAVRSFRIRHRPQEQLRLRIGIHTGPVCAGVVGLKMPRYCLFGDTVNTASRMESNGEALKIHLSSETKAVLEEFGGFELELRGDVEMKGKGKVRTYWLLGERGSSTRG
#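 HEK293 cells stably expressing human Npr1 and cGMP GloSensor pGS-40F, loaded 2 h with 2% GloSensor reagent, given compound 30 min at room temperature. Luminescence read before and 20 min after 0.1 nM hNppA.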
# 3T3 cytotox: kills NIH 3T3 cells; 94,000 tested, 4.3% active; NIH 3T3 viability, CellTiter-Glo ATP luminescence, 48-72 h; Potency, µM (highest dose often 96.7 µM), without a hit: at the top dose activity change, negative = cytotoxicity, usual class: inhibitors; further: nearly all actives have a fitted effect of over 55% in size
#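 Viability of NIH 3T3 cells after 48 or 72 hr compound treatment at 37 °C was assessed by CellTiter-Glo, with luminescence imaged following a 10 min room-temperature step.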
# Luciferase inh: blocks purified firefly luciferase enzyme activity; P08659; purified P. pyralis luciferase, luminescence, biochemical; Potency, µM (titrated, usually from 115 µM), usual class: inhibitors; 76,000 tested, 2.5% active; AID 1347043; further: nearly all actives have a fitted effect of over 65% in size
#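 Purified P. pyralis luciferase (10nM final) in 50mM Tris acetate pH 7.5, 10mM Mg acetate, 0.01% Tween-20, 0.05% BSA with 10uM D-luciferin and 10uM ATP. Compounds titrated qHTS. Luminescence imaged on CCD.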
# HEK293 tox: HEK 293 cell cytotoxicity; HEK 293 viability, ATP luminescence (CellTiter-Glo), 48-72 h; 94,000 tested, 6.6% active; Potency, µM (doses to about 115 µM), without a hit: at the highest dose activity change, negative = cytotoxicity, hits mostly inhibitors; AID 1345083; further: nearly all actives have a fitted effect of over 60% in size
#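 Luminescence from cellular ATP, measured with CellTiter-Glo, indicates HEK 293 viability. Cells plated at 250 cells/well are treated with compound for 48 or 72 hr at 37 degree Celsius before reagent addition.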
# An asterisk follows results filed as active; i = inactive; ? = inconclusive; nt = no result shown; [ ] = dose if it differs, or a comment. Compounds with a hit are over-represented: about 11% of the library has one in this group of screens. Unless noted, the call rests on the fitted dose curve; in most records, active means well fitted curve in the direction sought with a large enough effect; inconclusive means small, poorly fitted or top-dose-only effect, or another doubt; inactive means no such curve, though single readings can be large; an effect the other way counts as inactive or inconclusive. On the % scale 0 is the no-effect control and ±100 the full control effect; potency means the concentration at half of the fitted maximal effect.
SMILES,NPR1 antag,3T3 cytotox,Luciferase inh,HEK293 tox
CN(C)c1ccc(C(=O)NC2CCCN(c3cc(-c4ccc(F)cc4)[nH]n3)C2)cc1 (stereo not given),-10%,?,?,35µM*
CCCc1nc(NCc2c(F)ccc(OC)c2F)c2cnn(C)c2n1,?,?,i,?
CC(=O)Nc1cccc(-c2nc(-c3c(C)noc3C)cc3cc(C)oc23)c1,6%[70.6 µM],40µM*,i,79µM*
O=C(NCCc1ccccc1)c1cc(-c2ccsc2)c2nncn2n1,nt,?,nt,40µM*
Cc1cc(C)c(CNC(=O)c2nc(-c3ccccc3C)cc3c2ccn3C(C)C)c(=O)[nH]1,?,28µM*,i,22µM*
CC(C)(CN1CCOCC1)NC(=O)c1csc2nc(-c3ccc(F)cc3)cn12,0%,-27%,i,?
COCCCNC(=O)c1cc(-c2cc(Cl)cc(Cl)c2)c2nncn2n1,nt,?,nt,-15%
COc1ccccc1-c1ccnc(-c2nnc(C)n2Cc2ccccc2)c1,-1%[70.6 µM],?,?,71µM*
CN(C)CCNC(=O)C1CCc2sc(C(=O)N3CCOCC3)cc2C1 (stereo not given),-2%,4%,i,0%
CC1=C[C@@H](CN2C(=O)C(C)=C(C)C2=O)[C@H](C(C)C)C[C@H]1Cc1nc2ccccc2[nH]1,?,25µM*,i,22µM*
CC(C)(C)OCC1CN(CCc2ccccc2)[S+](=O)([O-])c2cccnc2O1 (stereo not given),nt,-32%,nt,?
CCn1c(=O)c2ccnn2c2ccc(C(=O)Nc3ccc(C)c(F)c3)cc21,4%,-6%,i,45µM*
COc1cccc(CCC(=O)N2CCCN(c3cc(-c4ccccc4)[nH]n3)CC2)c1,-2%,?,i,?
COCc1nc2nc(-c3ccccc3)c(-c3ccc(O)c(F)c3)cc2n1C,-26%[70.6 µM],?,?,?
O=c1cc(-c2cccnc2)oc2c(NCC3CCOCC3)nccc12,-1%[70.6 µM],?,i,-14%[172 µM]
CN(C)C(=O)N1CCC(C(=O)N2CCC3(CC2)CC(=O)Nc2ccccc2O3)CC1,nt,2%,nt,-1%
O=C(NC1CCCN(c2cc(-c3ccc(F)cc3)[nH]n2)C1)c1cccc(Cl)c1 (stereo not given),-27%,18µM*,i,35µM*
CC(C)CCN1CCOc2cc(C(=O)NCc3ccccc3)ccc2C1,4%[70.6 µM],?,i,?
O=C(c1cc(F)ccc1F)N1CC(Oc2ccc(-c3nc(-c4ccccc4)no3)cc2)C1,?,-11%,?,?
CC(O)CN1CCC(=O)N(CC(C)(C)C)Cc2cc3c(cc21)OCO3 (stereo not given),nt,?,nt,-20%
Cc1cccc(-n2nc(C)c(CCC(=O)NC3CC3)c2Oc2ccc(F)cc2F)c1,-4%,?,i,?
CCOc1ccccc1NC(=O)N1CCCC(c2noc(COc3ccccc3F)n2)C1 (stereo not given),-3%,?,i,?
Cc1ccc(NC(=O)c2ccc3nc(-c4cccc(C)n4)oc3c2)cc1,nt,-12%[138 µM],nt,?
CCN1c2cc(C(=O)Nc3ccc(Br)cc3)ccc2C(=O)N2CCCC21 (stereo not given),-2%,i,i,40%
Cc1ccc([S+](=O)([O-])N2CCC[C@@H]2C(=O)N2CCCC(c3nc4ccncc4[nH]3)C2)cc1 (stereo not given in full),nt,-5%,nt,i
SMILES,NPR1 antag,3T3 cytotox,Luciferase inh,HEK293 tox
CCOc1ccc(CC(=O)N2CCC3(CC2)N=C(c2ccc(Cl)cc2)NO3)cc1,?,?,i,?
CC1=C[C@@H](CNCc2cccnc2)[C@H](C(C)C)C[C@H]1Cc1nnc(-c2ccc([N+](=O)[O-])cc2)o1,?,32µM*,i,11µM*
Cc1ccc(C)c(-c2ccc(C(=O)NCCCn3ccnc3C(C)C)cn2)c1,?,?,i,?
CN1CCC(NC(=O)c2ccc3c(c2)n(Cc2ccc(F)cc2)c(=O)c2ccnn23)CC1,3%,22µM*,i,25µM*
O=C(c1cccc(O)c1)N1CCc2c(n(CCOc3ccccc3)n(-c3ccccc3)c2=O)C1,-8%,22µM*,i,-15%
COc1ccc(F)cc1-c1ccc(CN2CCCCC2C(=O)N2CCCN(C(C)=O)CC2)cc1 (stereo not given),nt,-35%,nt,45µM*
CCc1noc(-c2cn(C3CCN(C(=O)c4cccc5[nH]ccc45)CC3)nn2)n1,-26%,-24%,i,?
COc1ccccc1Nc1ccnc(N2CCN(C(=O)Cc3cccc(Cl)c3)CC2)n1,nt,?,nt,45µM*
COc1ccc(F)cc1-c1ccc(CN2CCCCC2C(=O)NCc2ccccc2F)cc1 (stereo not given),nt,?,nt,25µM*
Cc1noc(C)c1-c1cc2c(cc(C)n2CCN(C)C)c(Nc2ccn(C)n2)n1,-2%[70.6 µM],?,i,89µM*
COCC(=O)NCCc1ncc(C)n1C1CCCCCC1,nt,-18%,nt,-16%
CC(C)(O)CCc1cccc(C(=O)NCc2ccccc2Cn2cccn2)c1,-11%,22µM*,i,-23%
CCN1c2cc(C(=O)Nc3ccc(OC)c(OC)c3)ccc2C(=O)N2CCCCCC21 (stereo not given),-30%,?,i,45µM*
CN(C)c1cccc(C(=O)N2CCNc3cnc(Nc4ccc(N5CCOCC5)cc4)nc3C2)c1,-26%,-26%,i,?
Cn1cc(-c2cc(C3=CCOCC3)c3cncn3c2)cn1,-2%[70.6 µM],?,i,5%[230 µM]
Cc1ccc2c(n1)OC1(CCCC1)CN(CC1CC1)C2=O,nt,-15%[46.1 µM],nt,?
O=C1[C@@H]2C[C@@H](CN2CC2CC2)Oc2ccccc2N1Cc1ccc(OC(F)(F)F)cc1,?,40µM*,i,56µM*
COCCC(=O)N[C@@H]1CN(Cc2ccccc2)C[C@H]1CN(C)C,-1%,-13%,i,-13%
COc1ccc(C(=O)N2CCCC(C(=O)N3CCC(N4Cc5cccn5C4=O)CC3)C2)cc1 (stereo not given),nt,-16%,nt,?
COc1ccc(CN[C@H]2[C@H](O)[C@H](O)C[C@@H]2c2ccc(C(F)(F)F)cc2)cc1,-15%[70.6 µM],28µM*,i,45µM*
CCn1ncc(NC(=O)Cn2ncc3cc(-c4cccc(OC)c4)ccc32)n1,?,-67%,?,-57%
O=c1n(-c2ccc(Cl)cc2)nc2n1CCN(Cc1ccccc1)C2,nt,8.9µM*,nt,?
CC1(C)C(=O)N(CC2CCOCC2)[C@H]2CN(Cc3cccs3)C[C@@H]2[S+]1(=O)[O-],-3%[70.6 µM],79µM*,i,0%[172 µM]
CCOc1ccc(C(=O)NC2CCCN(c3cc(-c4ccc(OC)cc4)[nH]n3)C2)cc1OCC (stereo not given),1%,-15%,i,?
COc1ccccc1Cn1c(-c2ccc(Cl)cc2)nc(C)c(CCO)c1=O,7%,?,i,32µM*
O=c1n(-c2ccc(F)cc2F)nc2n1CCN(Cc1ccc(C(F)(F)F)cc1)C2,?,-22%,i,79µM*
CC(C)c1noc([C@@H]2Cc3nc[nH]c3CN2C(=O)Nc2ccc(Cl)cc2)n1,-3%[70.6 µM],89µM*,i,100µM*
